Measured values taken from PubChem BioAssay AID463173 (ICCB-Longwood Screening Facility, Harvard Medical School, 2010).
Out of some 52,000 compounds screened, about 4,300 (8.3%) were called active. Only a selection was taken, and actives are over-represented in it overall. Values without a mark were called inactive. Rule as the data show it: active = survival mostly below about 52% (no sharp cut-off); inactive = mostly above about 56%.

What follows are compounds tested on DeltatarO mutant (assay: growth inhibition of S. aureus wild type versus tarO mutant, primary screen, teichoic acid synthesis inhibitors, RN4220, OD600 (AID 463173)). Settings: OD600, 18 h, active compounds read low, screened at 18.75 µg/mL (by protocol).

Compound | survival
COc1ccccc1NC(=O)N1CC=C(c2c[nH]c3ccccc23)CC1 | 42% (active)
CCOC(=O)N1CC=C2C(C#N)=C(N)C(C#N)(C#N)C(c3ccc(CC)cc3)C2C1 (stereo not drawn) | 88%
COC(=O)C1(C)NC(c2ccccc2C)C2C(=O)N(C)C(=O)C21 (stereo not drawn) | 54% (active)
COc1ccc(Cl)cc1NS(=O)(=O)c1cc(-c2cc(C)no2)ccc1C | 87%
CCOc1ccc(OCC)c(Nc2nc3ccc(C(=O)c4ccccc4)cc3n3cnnc23)c1 | 77%
CCc1cccc(NC(=O)Cn2nc3c4cc(F)ccc4n(Cc4cccc(C)c4)cc-3c2=O)c1 | 84%
CCOCCc1nnc(NC(=O)C(=O)c2cc(C)n(-c3cccc(C)c3)c2C)s1 | 65%
C=C(C)c1cccc(C(C)(C)NC(=O)N2CCCC2)c1 | 111%
CC1CCCCN1C(=O)c1cc(-c2ccccc2)on1 (stereo not drawn) | 88%
CC(C)CCNC(=O)c1cnc2sc(N3CCCCCC3)nn2c1=O | 78%
CCN1CCN(CCC(=O)Nc2ccc3c(c2)CCC3)CC1 | 95%
CCCN1CCN(CCCNC(=O)c2cc3c(s2)-c2c(C)cccc2OC3)CC1 | 127%
CCCS(=O)(=O)Nc1cc(-c2cn3ccc(C)cc3n2)ccc1C | 78%
Cc1cccc(NC(=O)c2cc(S(=O)(=O)N3CCc4ccccc43)ccc2F)c1C | 65%
N#C/C(=C\c1ccc(-c2ccccc2C(=O)O)o1)c1nc2ccccc2[nH]1 | 76%
COc1cc(Cl)c(S(=O)(=O)N2CCN(c3c(C)cccc3C)CC2)cc1Cl | 69%
CCOc1ccc(C2=C(C(=O)CC)Sc3nncn3N2C(=O)CC)cc1 | 17% (active)
CCc1ccc(NC(=O)Cn2nc(SC)c(S(=O)(=O)c3ccc(OC)cc3)c2N)cc1 | 118%
Cc1cccc(NC(=O)Cn2c(=O)c3cccn3c3ccccc32)c1C | 43% (active)
Cc1ccsc1CN(C(=O)COc1ccc(Br)cc1)C1CCS(=O)(=O)C1 (stereo not drawn) | 73%
CC(C)CCNC(=O)c1cc(-c2ccc(Br)s2)nc2ccccc12 | 81%
COc1cc(Cl)c(C)cc1NS(=O)(=O)c1c(C)nc2sccn2c1=O | 64% (active)
O=c1c2oc3ccccc3c2n(Cc2cccc(F)c2)c(=O)n1Cc1ccco1 | 75%
O=C(Nc1nc2n(n1)C(c1ccccc1)C=C(c1ccc(Cl)cc1)N2)c1ccco1 (stereo not drawn) | 42%

Compound | survival
CCOC(=O)c1cc(S(=O)(=O)N2CCN(c3ccc(OC)cc3)CC2)[nH]n1 | 128%
Cc1ccc2ncc(C(=O)N3CCN(c4ccccc4F)CC3)c(=O)n2c1 | 102%
O=C(CSc1ncc(-c2ccc(F)cc2)n1Cc1ccco1)OC1CCCCC1 | 108%
Oc1cccc(C(Nc2ccccn2)c2ccc3cccnc3c2O)c1Cl (stereo not drawn) | 26% (active)
Cc1ccc(NC(=O)c2oc3ccc(S(=O)(=O)N(C)C4CCCCC4)cc3c2C)cc1Cl | 95%
O=S(=O)(Nc1ccc(-c2ccc(N3CCCC3)nn2)cc1)c1ccc(C(F)(F)F)cc1 | 72%
Fc1ccc(-c2noc3ncnc(NCC4CCN(Cc5ccc(Cl)cc5)CC4)c23)cc1 | 72%
CCCOc1cccc(C2c3c(-c4ccccc4O)n[nH]c3C(=O)N2Cc2ccco2)c1 (stereo not drawn) | 2% (active)
CCN(CC)S(=O)(=O)c1cccc(C(=O)Nc2ccccc2C(=O)Nc2ccc(OC)cc2)c1 | 78%
COc1cccc(-c2cc(C(F)(F)F)n3nc(-c4ccc(C)cc4)cc3n2)c1 | 142%
COC(=O)C(C)n1cnc2sc3c(c2c1=O)CCCC3 (stereo not drawn) | 92%
CCOc1ccc(CNC(=O)c2ccc3oc(=O)n(Cc4ccccc4)c3c2)cc1 | 79%
COc1cccc(N2C(=O)C(CC(=O)Nc3cccc(F)c3)N(C(C)C)C2=O)c1 (stereo not drawn) | 94%
CCOc1ccc(C(=O)Nc2cccc(C(=O)OCc3cc(=O)n4nc(C5CC5)sc4n3)c2)cc1 | 83%
CCc1nnc(SCc2c(F)cccc2Cl)c2cc3sccc3n12 | 94%
O=C1CCCN1c1ccc(S(=O)(=O)N2CCCCC2)cc1 | 93%
Cc1cccc(-n2ncc3c(N4CCCCCC4)ncnc32)c1 | 92%
CCOC(=O)c1cccc(NC(=O)CCNS(=O)(=O)c2cccc3nonc23)c1 | 46% (active)
COC(=O)CSc1nnc(C2CCCCC2)n1Cc1ccccc1 | 116%
COC(=O)c1sc2cccc(F)c2c1S(=O)(=O)Nc1ccc(C)cc1Cl | 91%
CC(=O)N1CCN(C2=NC(=O)C(=C3CCCCC3)S2)CC1 | 75%
O=C(Nc1ccccc1F)c1oc2ccccc2c1NC(=O)c1c(F)cccc1F | 26% (active)
c1ccc2c(c1)n1cnnc1c1nncn21 | 85%
COC(=O)C1C(=O)C2=C(CC1C)Nc1ccccc1NC2c1ccc(N(C)C)cc1 (stereo not drawn) | 79%
